Experimental data: PubChem BioAssay (NCI)
The panel holds about 83,000 compounds, 20% with a hit somewhere; the sample as a whole holds those more often.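 In brief: 96-well plates, 48 h treatment, single concentration, percent growth endpoint.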 Activity calls are given as the source filed them. Rule for the calls: active = growth percent below 10; inactive = the rest.

What was measured:
Assay in all cases: NCI-60 one-dose screen, 48 h (100 = growth as untreated, 0 = no growth, -100 = all killed)
Conditions in all cases: 10 µM unless noted
SR leukemia = test system: SR leukemia
OVCAR-8 ovarian = test system: OVCAR-8 ovarian
OVCAR-5 ovarian = test system: OVCAR-5 ovarian
OVCAR-4 ovarian = test system: OVCAR-4 ovarian
SK-OV-3 ovarian = test system: SK-OV-3 ovarian
IGROV1 ovarian = test system: IGROV1 ovarian
OVCAR-3 ovarian = test system: OVCAR-3 ovarian
HS 578T breast = test system: HS 578T breast
NCI/ADR-RES ovarian = test system: NCI/ADR-RES ovarian
T-47D breast = test system: T-47D breast
BT-549 breast = test system: BT-549 breast
MDA-MB-435 melanoma = test system: MDA-MB-435 melanoma
SW-620 colon = test system: SW-620 colon
MCF7 breast = test system: MCF7 breast
HCT-116 colon = test system: HCT-116 colon
KM12 colon = test system: KM12 colon
HCC-2998 colon = test system: HCC-2998 colon
RPMI-8226 leukemia = test system: RPMI-8226 leukemia

Measured: growth

CN(C)CCNC(=O)n1cc(-c2ccncc2)c(-c2cc(O)cc(Cl)c2)n1
inactive: SR leukemia 29.6% | OVCAR-8 ovarian 86.9% | OVCAR-5 ovarian 106% | OVCAR-4 ovarian 118% | SK-OV-3 ovarian 90.8% | IGROV1 ovarian 107% | OVCAR-3 ovarian 109% | HS 578T breast 93.3% | NCI/ADR-RES ovarian 100% | T-47D breast 106% | BT-549 breast 102% | MDA-MB-435 melanoma 51.1% | SW-620 colon 109% | MCF7 breast 102% | HCT-116 colon 86.2% | KM12 colon 106%

CC(C)(CCc1ccccn1)C(=O)CCCc1ccccn1
inactive: SR leukemia 90.9% | OVCAR-8 ovarian 105% | OVCAR-5 ovarian 103% | OVCAR-4 ovarian 111% | SK-OV-3 ovarian 108% | IGROV1 ovarian 108% | OVCAR-3 ovarian 110% | HS 578T breast 111% | NCI/ADR-RES ovarian 106% | T-47D breast 95.2% | BT-549 breast 105% | MDA-MB-435 melanoma 109% | MCF7 breast 98.6% | HCT-116 colon 93.9% | HCC-2998 colon 107% | KM12 colon 106%

O=C(O)CSc1ccc(NCc2oc(CO)cc(=O)c2O)cc1
inactive: SR leukemia 81.8% | OVCAR-8 ovarian 102% | OVCAR-5 ovarian 102% | OVCAR-4 ovarian 103% | SK-OV-3 ovarian 98.7% | IGROV1 ovarian 105% | OVCAR-3 ovarian 110% | HS 578T breast 90.9% | NCI/ADR-RES ovarian 94.3% | T-47D breast 108% | BT-549 breast 92.8% | MDA-MB-435 melanoma 116% | SW-620 colon 105% | MCF7 breast 93.8% | HCT-116 colon 95.2% | HCC-2998 colon 99.9% | KM12 colon 100%

COc1ccccc1/C=N\Nc1ccc([N+](=O)[O-])cn1
inactive: SR leukemia 104% | OVCAR-8 ovarian 106% | OVCAR-5 ovarian 108% | OVCAR-4 ovarian 115% | SK-OV-3 ovarian 108% | IGROV1 ovarian 102% | OVCAR-3 ovarian 117% | HS 578T breast 124% | NCI/ADR-RES ovarian 107% | T-47D breast 94.8% | BT-549 breast 101% | MDA-MB-435 melanoma 104% | SW-620 colon 124% | MCF7 breast 96.2% | HCT-116 colon 96.5% | HCC-2998 colon 100% | KM12 colon 106%

CC(=O)C1CCC2C3CC(C)=C4CC(O)CCC4(C)C3CCC12C (stereo not given)
inactive: SR leukemia 89.9% | OVCAR-8 ovarian 106% | OVCAR-5 ovarian 112% | OVCAR-4 ovarian 93.4% | SK-OV-3 ovarian 112% | IGROV1 ovarian 104% | OVCAR-3 ovarian 113% | HS 578T breast 103% | NCI/ADR-RES ovarian 101% | BT-549 breast 100% | MDA-MB-435 melanoma 109% | SW-620 colon 118% | MCF7 breast 100% | HCT-116 colon 90.7% | KM12 colon 109%

O=C(CC(=O)c1cccc(Cl)c1)c1cccc(Cl)c1
active: SR leukemia 2.96% | NCI/ADR-RES ovarian 8.52%
inactive: OVCAR-8 ovarian 21.9% | OVCAR-5 ovarian 46.8% | OVCAR-4 ovarian 42% | SK-OV-3 ovarian 47.5% | IGROV1 ovarian 34.1% | OVCAR-3 ovarian 32% | HS 578T breast 73.6% | T-47D breast 37.2% | BT-549 breast 47.6% | MDA-MB-435 melanoma 47.9% | SW-620 colon 30.7% | MCF7 breast 25.4% | HCT-116 colon 19.8% | HCC-2998 colon 35% | KM12 colon 41.9%

O=P(O)(O)C(O)(Cc1cccnc1)P(=O)(O)O
inactive: RPMI-8226 leukemia 98.2% | OVCAR-8 ovarian 94.6% | OVCAR-5 ovarian 118% | OVCAR-4 ovarian 86.9% | SK-OV-3 ovarian 111% | IGROV1 ovarian 95.8% | OVCAR-3 ovarian 100% | NCI/ADR-RES ovarian 102% | T-47D breast 76.6% | BT-549 breast 86.3% | MDA-MB-435 melanoma 97.6% | SW-620 colon 98.7% | MCF7 breast 91.2% | HCT-116 colon 106% | HCC-2998 colon 119% | KM12 colon 100%

CCN(CC)c1ccc(/C=C2/NC(=O)NC2=O)cc1
active: HS 578T breast -2.99% | NCI/ADR-RES ovarian -31.9% | MDA-MB-435 melanoma -34.1%
inactive: RPMI-8226 leukemia 74.1% | OVCAR-8 ovarian 79.9% | OVCAR-5 ovarian 33.2% | OVCAR-4 ovarian 77% | SK-OV-3 ovarian 33.7% | IGROV1 ovarian 46.7% | OVCAR-3 ovarian 19.3% | T-47D breast 16.2% | SW-620 colon 29% | HCT-116 colon 20.2% | HCC-2998 colon 39.5% | KM12 colon 20.5%

CC(C)[C@@H]1C=C2CC[C@H]3[C@](C)(CN)CCC[C@]3(C)[C@H]2CC1
active: MDA-MB-435 melanoma -23% | SW-620 colon -65.8% | MCF7 breast -44.3% | HCC-2998 colon -40.1%
inactive: RPMI-8226 leukemia 20.7% | OVCAR-8 ovarian 82.3% | OVCAR-5 ovarian 111% | OVCAR-4 ovarian 77.3% | SK-OV-3 ovarian 113% | IGROV1 ovarian 92.2% | OVCAR-3 ovarian 44.4% | HS 578T breast 74.6% | NCI/ADR-RES ovarian 106% | T-47D breast 53.8% | HCT-116 colon 31.3% | KM12 colon 37.8%

CCCCCCCCCCCC1=NC(C)(C)CN1C(C)C
inactive: OVCAR-8 ovarian 58.7% | OVCAR-5 ovarian 74.6% | OVCAR-4 ovarian 50.7% | SK-OV-3 ovarian 75.9% | IGROV1 ovarian 32.5% | OVCAR-3 ovarian 48.3% | HS 578T breast 53.2% | NCI/ADR-RES ovarian 47.3% | T-47D breast 36.3% | BT-549 breast 77.9% | MDA-MB-435 melanoma 11.2% | SW-620 colon 47.8% | MCF7 breast 27.8% | HCT-116 colon 21.5% | KM12 colon 25.3%
